Reference: article PMC4336329 (PLoS ONE, 2015)
Screen size: about 310,000 compounds; about 14,000 (4.5%) showed an effect of 50% or more. Effects have a minus sign here. This is one part of a sample in which strong results are shown more often than they occur.

biological target: human ether-à-go-go-related gene (hERG) potassium channel (human, UniProt Q12809); assay: primary screen, population patch clamp on CHO cells stably expressing hERG; higher = less effect of the substance
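Further: peak tail current of the secondary pulse compared with the same well before compound.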

Chain of human ether-à-go-go-related gene (hERG) potassium channel (Q12809 whole entry, looked up): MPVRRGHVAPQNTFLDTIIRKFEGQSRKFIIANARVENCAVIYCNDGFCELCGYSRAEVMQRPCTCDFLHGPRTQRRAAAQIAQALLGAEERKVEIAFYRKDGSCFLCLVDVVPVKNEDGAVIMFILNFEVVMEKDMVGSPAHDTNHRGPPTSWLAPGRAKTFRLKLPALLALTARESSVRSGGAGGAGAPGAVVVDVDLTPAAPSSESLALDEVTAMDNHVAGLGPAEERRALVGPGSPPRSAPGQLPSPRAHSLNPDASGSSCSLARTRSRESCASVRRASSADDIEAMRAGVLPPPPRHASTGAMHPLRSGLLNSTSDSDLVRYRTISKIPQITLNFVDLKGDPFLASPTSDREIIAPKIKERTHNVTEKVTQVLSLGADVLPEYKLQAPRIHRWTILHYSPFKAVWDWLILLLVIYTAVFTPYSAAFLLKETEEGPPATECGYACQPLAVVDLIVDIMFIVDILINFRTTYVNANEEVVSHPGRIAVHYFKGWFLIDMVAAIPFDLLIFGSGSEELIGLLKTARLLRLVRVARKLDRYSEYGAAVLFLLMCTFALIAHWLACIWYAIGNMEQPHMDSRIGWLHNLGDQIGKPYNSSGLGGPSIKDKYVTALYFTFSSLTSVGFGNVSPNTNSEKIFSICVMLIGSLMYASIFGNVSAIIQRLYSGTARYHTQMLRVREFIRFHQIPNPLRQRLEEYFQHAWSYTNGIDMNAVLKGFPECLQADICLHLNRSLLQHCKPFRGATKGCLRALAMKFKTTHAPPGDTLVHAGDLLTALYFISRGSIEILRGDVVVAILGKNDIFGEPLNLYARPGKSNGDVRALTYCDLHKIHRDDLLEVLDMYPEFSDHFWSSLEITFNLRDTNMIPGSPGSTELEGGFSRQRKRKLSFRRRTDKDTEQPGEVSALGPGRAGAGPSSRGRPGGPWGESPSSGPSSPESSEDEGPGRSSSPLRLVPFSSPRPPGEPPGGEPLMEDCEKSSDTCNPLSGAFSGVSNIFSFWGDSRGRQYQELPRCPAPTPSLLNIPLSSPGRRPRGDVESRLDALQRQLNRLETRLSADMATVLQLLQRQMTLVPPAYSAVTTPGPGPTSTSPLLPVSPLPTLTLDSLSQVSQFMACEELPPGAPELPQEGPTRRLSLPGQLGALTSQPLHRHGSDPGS

| SMILES | hERG current change (%, negative = inhibition) at 10uM |
| --- | --- |
| CCn1c(CNC(=O)c2ccc3c(c2)OCO3)nnc1SCC(=O)Nc1ccccc1F | -6.31% |
| O=C(O)CCC(NS(=O)(=O)c1ccc(N2CCCC2=O)cc1)C(=O)O (stereo not drawn) | -7.11% |
| CCOc1ccccc1NC(=O)C(Sc1nnc2ccccn12)c1ccccc1 (stereo not drawn) | -12.5% |
| CCCOc1ccc(C(=O)OCCN2CCCCC2)c(O)c1.Cl | -58.7% |
| CCOC(=O)C1CCCN(C2=NC(=O)/C(=C/c3ccc(N(C)C)cc3)S2)C1 (stereo not drawn) | -24.9% |
| O=C(COC(=O)C1CSC2(c3ccc(F)cc3)CCC(=O)N12)NC(=O)NC1CCCC1 (stereo not drawn) | -4.24% |
| Br.CCCn1c(=N)n(CC(=O)c2ccc(Cl)c(Cl)c2)c2ccccc21 | -51.5% |
| Cc1ccc(C2(C)NC(=O)N(CC(=O)Nc3ccccc3C(=O)N3CCCCC3)C2=O)cc1 (stereo not drawn) | 6.74% |
| COc1ccc(C(=O)N2CCC(C(=O)N3CCN(Cc4ccccc4)CC3)CC2)cc1 | -9.58% |
| Cn1nnnc1SCC(=O)Nc1ccccc1C(=O)NC1CC1 | 7.04% |
| Cn1c(=O)cc(SCC(=O)NCCC2=CCCCC2)c2cc(Cl)ccc21 | 5.01% |
| O=C(COC(=O)c1ccccc1C(=O)c1ccc(Cl)cc1)NCC1CCCO1 (stereo not drawn) | 1.96% |
| CCc1ccc2[nH]c(=O)c(CN(CCCN3CCOCC3)C(=O)Nc3cccc(Cl)c3)cc2c1 | -54.1% |
| CC(NC(=O)Cn1cc(C(=O)C2CC2)c2ccccc21)c1ccccc1 (stereo not drawn) | 4.74% |
| COCCN(Cc1ccccc1)C(=S)Nc1ccc(Cl)cc1 | 11.1% |
| COc1ccccc1C(=O)NCCC(=O)N1CCN(c2cccc(C(F)(F)F)c2)CC1 | -21.7% |
| CCOc1ccc(-n2c(SCC(=O)OC)nc3sc4c(c3c2=O)CCN(C)C4)cc1 | -0.924% |
| Cc1ccc(Cc2cnc(N3C(=N)SC(c4ccccc4)C3=O)s2)cc1 (stereo not drawn) | 3.87% |
| Cc1cnc(NC(=O)C2(c3ccccc3)CC2)s1 | 7.07% |

| SMILES | hERG current change (%, negative = inhibition) at 10uM |
| --- | --- |
| CCN(CC)CCCNC(=O)c1ccc(N2CCCCC2)c(NS(=O)(=O)c2ccc(C)cc2)c1 | -69.2% |
| O=C(CCCCCBr)N1CCC(CC2CC(c3cccc(Br)c3)=NO2)(C(=O)NCC2CCCCC2)CC1 (stereo not drawn) | -69% |
| COc1ccc(OCC(=O)N2CCN(C(C)C)CC2)cc1.O=C(O)C(=O)O | 6.62% |
| CCN1CCN(CCC(=O)Nc2ccc(Br)cc2)CC1.Cl | -24.4% |
| O=C(OCc1nc2ccccc2[nH]1)C1CCCCC1 | 2.85% |
| COc1ccc(OC)c(-n2c(CN3CCC(C(N)=O)CC3)nc3ccccc3c2=O)c1 | -0.126% |
| CCn1nnc(NC(=O)C(C)(c2ccccc2)c2ccccc2)n1 | -10.4% |
| CCCNc1c(NS(=O)(=O)c2ccc(C)c(C)c2)c(=O)oc2ccccc12 | -30.6% |
| Cc1cc(NC(=O)CSc2ccc3c(c2)OCCO3)no1 | -8.22% |
| CC(=O)c1nn(-c2cccc(Br)c2)cc1C(=O)c1ccc(Br)cc1 | 12.7% |
| COc1ccc(-c2cnnc(N/N=C/c3ccc(O)c(OC)c3)n2)cc1 | -50.1% |
| CCN(CC)c1ccccc1 | 12.7% |
| CC(=O)n1nc(-c2cccnc2)nc1N | -7.75% |
| COc1ccc(OC)c(C2/C(=C(/O)c3ccc(C)cc3)C(=O)C(=O)N2Cc2ccco2)c1 (stereo not drawn) | -7.22% |
| CCOP(=O)(c1ccccc1)c1nc(-c2ccccc2C)oc1N1CCCCC1 (stereo not drawn) | 0.633% |
| Cc1ccc(CN2CC(C(=O)O)CC2=O)cc1 (stereo not drawn) | 6.55% |
| COc1nnc(-c2ccc(N3CCOCC3)c(NC(=O)c3ccccc3)c2)c2ccccc12 | -19.5% |
| Cc1cc(C)n(-c2nc3ccccc3c(=O)n2OCCOc2ccccc2)n1 | -1.88% |
| CC(=O)N(CCC(Cc1ccccc1)c1ccco1)Cc1ccco1 (stereo not drawn) | -28.4% |

| SMILES | hERG current change (%, negative = inhibition) at 10uM |
| --- | --- |
| O=C(Nc1ccc(Cl)cc1Cl)c1ccc2c(=O)n3c(nc2c1)CCC3 | -39.8% |
| CCN1CCN(CCCNC(=O)C2CCN(c3nnc(-n4cccc4)s3)CC2)CC1 | -3.56% |
| O=C(C1CC1)N1CCN(c2ccc([N+](=O)[O-])cc2-n2cccc2)CC1 | -31% |
| O=S(=O)(c1cccs1)N1CCC(Cc2ccccc2)CC1 | 6.58% |
| Cc1ccc(CS(=O)(=O)CCC(=O)NCCN2CCCCC2C)cc1 (stereo not drawn) | -2.59% |
| COc1ccc(Nc2nc(-c3ccccc3F)nc3ccccc23)cc1OC | 0.695% |
| CCC(CC)C(=O)NCCc1cc2c(C)ccc(C)c2[nH]c1=O | 2.39% |
| OCCOCCn1c(C2CCCN2c2nc(-c3ccc(F)cc3)cs2)nc2cc(Cl)c(Cl)cc21 (stereo not drawn) | -28.7% |
| N/C(Cc1ccc([N+](=O)[O-])cc1)=N\OC(=O)Cc1ccccc1 | -50.7% |
| OCCC1CN(Cc2cc3c(cc2Cl)OCO3)CCN1C1CCCC1 (stereo not drawn) | -50.8% |
| CN(Cc1c(C(=O)N/N=C/c2ccccc2)nnn1-c1nonc1N)C1CCCCC1 | 8.4% |
| CCN(C(=O)COC(=O)c1cn(-c2ccccc2)nc1-c1ccccc1)C1CCS(=O)(=O)C1 (stereo not drawn) | -75.9% |
| O=C(NCCc1ccccc1)C1(S(=O)(=O)c2ccc(Cl)cc2)CC1 | 6.29% |
| Clc1ccc(-c2nnc3c4ccccc4nc(N4CCOCC4)n23)cc1Cl | -64.7% |
| Cc1c(NC(=O)/C(C#N)=C/c2ccc(-c3ccc(Cl)cc3)o2)c(=O)n(-c2ccccc2)n1C | -41.5% |
| Cc1nnc(-c2cnn(-c3ccccc3)c2N)n1Cc1ccccc1 | -1.94% |
| Cc1cc(NC(=O)Nc2ccc(F)cc2)no1 | -8.3% |
| CC(=O)Nc1ccc2nc(SCC(=O)N3CCOCC3)sc2c1 | 18.9% |
| O=C(C1CCCN(S(=O)(=O)c2ccc(Br)s2)C1)N1CCN(c2ccccc2)CC1 (stereo not drawn) | -63.8% |
